Source: article PMC7862700, “An all-to-all approach to the identification of sequence-specific readers for epigenetic DNA modifications on cytosine”

Assays:
Experiment in all cases: DAPPL (digital affinity profiling via proximity ligation, sequencing); 10 mM Tris-HCl pH 7.5, 50 mM NaCl, 1 mM DTT, 4% glycerol, room temperature, 30 min; GST-TFs on glutathione beads, 16-mer random dsDNA library, 0.1% formaldehyde crosslink after washing; high values mean tight binding
Conditions in all cases: protein: recombinant; tags: N-terminal GST; dsDNA, one strand shown
ELF3 = biological target: T1, ELF3 (Homo sapiens, UniProt P78545 1-371)
T1 sequence: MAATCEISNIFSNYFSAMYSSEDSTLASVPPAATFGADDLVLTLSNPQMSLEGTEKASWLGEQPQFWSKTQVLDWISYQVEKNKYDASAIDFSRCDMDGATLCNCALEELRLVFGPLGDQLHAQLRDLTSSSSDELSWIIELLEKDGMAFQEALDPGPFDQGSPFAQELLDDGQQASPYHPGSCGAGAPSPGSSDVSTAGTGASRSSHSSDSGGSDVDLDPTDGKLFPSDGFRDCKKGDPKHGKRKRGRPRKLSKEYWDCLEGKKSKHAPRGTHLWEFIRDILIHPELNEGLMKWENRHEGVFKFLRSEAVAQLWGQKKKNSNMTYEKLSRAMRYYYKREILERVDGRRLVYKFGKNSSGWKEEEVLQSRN
Summary of the method: (§1)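 Binding signal is each hexamer's read frequency for a factor divided by its frequency in the tag-only sample. The factors were GST-fused human transcription factors from yeast, captured on glutathione beads, DNA-barcoded and pooled with that sample. Pools were incubated with 200 nmole of a random double-stranded 16-mer DNA library in Tris/NaCl/DTT/glycerol buffer at room temperature for 30 min, then washed, crosslinked with 0.1% formaldehyde, proximity-ligated with BsaI/T4 ligase (1 h, 37 °C), PCR-amplified and sequenced on an Illumina NextSeq500.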

CRX = CRX (Homo sapiens, UniProt O43186 1-299)
Sequence of CRX (O43186 whole entry): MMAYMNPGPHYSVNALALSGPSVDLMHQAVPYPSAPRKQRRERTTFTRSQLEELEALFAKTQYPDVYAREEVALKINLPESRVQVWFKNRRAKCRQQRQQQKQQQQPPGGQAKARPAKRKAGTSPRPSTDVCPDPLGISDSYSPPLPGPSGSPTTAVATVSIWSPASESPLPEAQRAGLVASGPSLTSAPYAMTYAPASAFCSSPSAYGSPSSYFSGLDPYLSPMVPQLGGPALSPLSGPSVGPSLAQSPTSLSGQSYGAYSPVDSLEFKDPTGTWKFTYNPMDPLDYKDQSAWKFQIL
Summary of the method: as §1

ETV1 = ETV1 (Homo sapiens, UniProt P50549 1-477)
Sequence of ETV1 (P50549 whole entry): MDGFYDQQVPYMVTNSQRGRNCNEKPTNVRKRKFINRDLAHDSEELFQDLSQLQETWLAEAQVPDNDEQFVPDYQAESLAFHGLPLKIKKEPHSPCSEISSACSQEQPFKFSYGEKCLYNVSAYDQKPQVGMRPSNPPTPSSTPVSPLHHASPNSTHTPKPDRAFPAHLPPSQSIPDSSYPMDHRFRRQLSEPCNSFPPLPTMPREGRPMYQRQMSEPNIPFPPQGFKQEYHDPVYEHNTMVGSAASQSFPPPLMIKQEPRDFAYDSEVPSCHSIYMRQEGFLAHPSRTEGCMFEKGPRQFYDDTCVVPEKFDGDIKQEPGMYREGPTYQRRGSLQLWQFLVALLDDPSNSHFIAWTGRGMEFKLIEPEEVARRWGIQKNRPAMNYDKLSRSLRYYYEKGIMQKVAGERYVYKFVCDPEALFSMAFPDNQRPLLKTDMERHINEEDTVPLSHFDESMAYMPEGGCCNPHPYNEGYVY
Summary of the method: as §1

ETV3L = biological target: T2, ETV3L (Homo sapiens, UniProt Q6ZN32 1-361)
T2 sequence: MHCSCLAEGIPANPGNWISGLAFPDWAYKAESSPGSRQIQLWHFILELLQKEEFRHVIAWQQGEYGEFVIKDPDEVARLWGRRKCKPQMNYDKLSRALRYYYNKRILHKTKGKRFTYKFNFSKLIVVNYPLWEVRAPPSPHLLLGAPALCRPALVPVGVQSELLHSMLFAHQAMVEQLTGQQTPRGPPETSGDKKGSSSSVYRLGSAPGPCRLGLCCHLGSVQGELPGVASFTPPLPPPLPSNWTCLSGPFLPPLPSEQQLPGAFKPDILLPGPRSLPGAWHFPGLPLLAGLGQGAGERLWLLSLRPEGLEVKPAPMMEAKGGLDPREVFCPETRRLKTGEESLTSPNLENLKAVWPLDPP
Summary of the method: as §1

ETS2 = biological target: T3, ETS2 (Homo sapiens, UniProt P15036 1-469)
T3 sequence: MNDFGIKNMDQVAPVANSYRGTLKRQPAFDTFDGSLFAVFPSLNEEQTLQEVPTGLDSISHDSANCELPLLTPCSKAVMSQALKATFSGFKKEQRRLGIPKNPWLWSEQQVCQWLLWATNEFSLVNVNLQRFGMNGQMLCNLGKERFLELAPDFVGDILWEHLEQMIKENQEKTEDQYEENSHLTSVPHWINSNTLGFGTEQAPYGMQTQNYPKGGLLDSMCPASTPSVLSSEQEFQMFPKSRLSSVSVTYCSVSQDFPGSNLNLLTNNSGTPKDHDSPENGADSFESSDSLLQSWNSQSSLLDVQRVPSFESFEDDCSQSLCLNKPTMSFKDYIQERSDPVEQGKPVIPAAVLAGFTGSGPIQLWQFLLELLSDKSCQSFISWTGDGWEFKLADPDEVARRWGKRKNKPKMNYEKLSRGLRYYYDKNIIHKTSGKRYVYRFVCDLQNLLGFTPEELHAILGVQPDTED
Summary of the method: as §1

SPDEF = biological target: T4, SPDEF (Homo sapiens, UniProt O95238 1-335)
T4 sequence: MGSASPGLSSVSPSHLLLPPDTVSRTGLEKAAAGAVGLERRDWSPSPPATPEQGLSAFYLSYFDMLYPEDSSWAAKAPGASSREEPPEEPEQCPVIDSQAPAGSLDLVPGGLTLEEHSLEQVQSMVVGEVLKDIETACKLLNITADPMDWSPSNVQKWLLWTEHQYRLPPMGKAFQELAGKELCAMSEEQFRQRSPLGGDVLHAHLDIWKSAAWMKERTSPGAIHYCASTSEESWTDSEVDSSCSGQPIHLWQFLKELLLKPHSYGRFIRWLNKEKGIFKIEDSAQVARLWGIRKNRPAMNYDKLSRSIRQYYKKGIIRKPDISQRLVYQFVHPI
Summary of the method: as §1

ETV7 = biological target: T5, ETV7 (Homo sapiens, UniProt Q9Y603 1-341)
T5 sequence: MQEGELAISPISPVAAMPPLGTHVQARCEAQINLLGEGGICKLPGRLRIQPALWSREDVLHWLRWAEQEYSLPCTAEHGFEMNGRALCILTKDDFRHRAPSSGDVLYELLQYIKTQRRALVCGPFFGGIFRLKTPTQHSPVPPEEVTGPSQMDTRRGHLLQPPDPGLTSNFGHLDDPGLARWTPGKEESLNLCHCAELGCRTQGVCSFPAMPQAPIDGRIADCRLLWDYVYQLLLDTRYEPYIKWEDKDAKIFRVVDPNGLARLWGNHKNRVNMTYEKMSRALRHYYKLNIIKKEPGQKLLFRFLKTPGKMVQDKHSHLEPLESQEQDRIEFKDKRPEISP
Summary of the method: as §1

ELF5 = biological target: T6, ELF5 (Homo sapiens, UniProt Q9UKW6-2 1-255)
T6 sequence: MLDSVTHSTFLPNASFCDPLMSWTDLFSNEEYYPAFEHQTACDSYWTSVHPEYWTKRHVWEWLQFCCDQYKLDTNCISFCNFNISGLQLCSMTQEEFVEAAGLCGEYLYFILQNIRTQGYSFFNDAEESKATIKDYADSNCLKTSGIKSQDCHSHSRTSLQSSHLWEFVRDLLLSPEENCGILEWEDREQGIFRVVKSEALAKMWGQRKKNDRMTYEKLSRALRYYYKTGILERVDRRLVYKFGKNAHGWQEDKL
Summary of the method: as §1

ETV3 = biological target: T7, ETV3 (Homo sapiens, UniProt P41162-2 1-143)
T7 sequence: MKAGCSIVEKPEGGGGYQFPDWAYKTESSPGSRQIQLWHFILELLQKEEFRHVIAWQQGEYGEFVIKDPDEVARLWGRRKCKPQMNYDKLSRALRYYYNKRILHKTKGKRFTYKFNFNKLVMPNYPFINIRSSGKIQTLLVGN
Summary of the method: as §1

ETV6 = ETV6 (Homo sapiens, UniProt P41212 1-452)
Sequence of ETV6 (P41212 whole entry): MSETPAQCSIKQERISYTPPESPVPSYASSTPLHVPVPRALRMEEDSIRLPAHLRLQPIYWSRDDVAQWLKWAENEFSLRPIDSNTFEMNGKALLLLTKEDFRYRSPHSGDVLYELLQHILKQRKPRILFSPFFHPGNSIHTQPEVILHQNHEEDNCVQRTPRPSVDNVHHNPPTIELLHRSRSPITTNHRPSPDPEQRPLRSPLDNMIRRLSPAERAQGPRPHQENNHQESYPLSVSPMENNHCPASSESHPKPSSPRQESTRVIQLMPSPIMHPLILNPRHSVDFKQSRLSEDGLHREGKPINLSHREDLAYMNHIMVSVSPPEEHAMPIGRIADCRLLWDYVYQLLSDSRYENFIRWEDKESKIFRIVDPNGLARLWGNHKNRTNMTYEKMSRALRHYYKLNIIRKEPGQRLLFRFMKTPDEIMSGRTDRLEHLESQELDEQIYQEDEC
Summary of the method: as §1

Sequence: TCAGAT
- binding signal (ELF3): 1.08 fold enrichment (6-mer frequency, TF over GST control)
- binding signal (CRX): 1.45 fold enrichment (6-mer frequency, TF over GST control)
- binding signal (ETV1): 1.05 fold enrichment (6-mer frequency, TF over GST control)
- binding signal (ETV3L): 1 fold enrichment (6-mer frequency, TF over GST control)
- binding signal (ETS2): 1.02 fold enrichment (6-mer frequency, TF over GST control)
- binding signal (SPDEF): 1.07 fold enrichment (6-mer frequency, TF over GST control)
- binding signal (ETV7): 1.03 fold enrichment (6-mer frequency, TF over GST control)
- binding signal (ELF5): 1 fold enrichment (6-mer frequency, TF over GST control)
- binding signal (ETV3): 1.02 fold enrichment (6-mer frequency, TF over GST control)
- binding signal (ETV6): 1.08 fold enrichment (6-mer frequency, TF over GST control)
